Among the test systems are HCT-15 colon; HT29 colon; SNB-75 CNS; SNB-19 CNS; U251 CNS; PC-3 prostate; SK-MEL-5 melanoma; UACC-62 melanoma; LOX IMVI melanoma; SK-MEL-28 melanoma; EKVX NSCLC; SN12C renal; UO-31 renal; TK-10 renal; ACHN renal; CAKI-1 renal; A498 renal; CCRF-CEM leukemia; MOLT-4 leukemia.
Holding throughout (test): NCI-60 one-dose screen, 48 h (100 = growth as untreated, 0 = no growth, -100 = all killed)
Conditions in all cases: 10 µM unless noted

The values below come from PubChem BioAssay (NCI).

This is part of a sample that, as a whole, favours compounds with a hit. Of some 83,000 tested, about 20% had one in any assay.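 The test compound was applied at a single concentration to cells in 96-well plates for 48 hours, and percent growth was recorded.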 A number with no mark means an inactive call. Activity calls are given as the source filed them. The calls were made as follows: active = growth percent below 10; inactive = the rest.

Consider `Cc1cc(O)cc(-c2c(-c3ccnc(-c4cccnc4)c3)cnn2C)c1`, for which the growth in the assay with HCT-15 colon is 74%; with HT29 colon it was 60.7%; in the assay on SNB-75 CNS it was 16.4%; in the assay on SNB-19 CNS, 96.4%; in the assay with U251 CNS, 69.3%; with PC-3 prostate, 47.8%. In addition, the growth in the assay on SK-MEL-5 melanoma is 56.5%; with UACC-62 melanoma, 62.1%; with LOX IMVI melanoma it was 61.5%; in the assay on SK-MEL-28 melanoma it was 60.8%; with EKVX NSCLC it was 89.5%; in the assay on SN12C renal it was 58.9%. In addition, the growth is 36.1% in the assay with UO-31 renal; 51% with TK-10 renal; 39.5% in the assay on ACHN renal; 42.3% in the assay with CAKI-1 renal; 5.82% (active) in the assay on A498 renal; 61.7% in the assay with CCRF-CEM leukemia. The growth in the assay with MOLT-4 leukemia is 54.8%.

As to `CN(C)CCOC(=O)Nc1nc2ccc(Sc3ccccc3)cc2[nH]1`, the growth in the assay with HCT-15 colon is 33.2%; in the assay on HT29 colon it was 1.58% (active); in the assay with SNB-75 CNS, -10.2% (active); in the assay on SNB-19 CNS it was 36.4%; with U251 CNS, 26.5%; in the assay with PC-3 prostate, 28%. For the same molecule, the growth in the assay with SK-MEL-5 melanoma was 19.3%; in the assay with UACC-62 melanoma, 42.4%; with LOX IMVI melanoma, 32.1%; with SK-MEL-28 melanoma it was 63.7%; in the assay with EKVX NSCLC, 47.1%; in the assay with SN12C renal, 40.5%. Further, the growth was 31.5% in the assay on UO-31 renal; 49.4% in the assay on TK-10 renal; 46.2% in the assay on ACHN renal; 33.9% with CAKI-1 renal; -3.9% (active) in the assay with A498 renal; 22.4% with CCRF-CEM leukemia. The growth with MOLT-4 leukemia was 41%.

`CC#CC(=O)N1CCC[C@H]1c1nc(-c2ccc(C(=O)Nc3ccccn3)cc2)c2c(N)nccn12`: the growth is 87.8% with HCT-15 colon; 73.4% in the assay on HT29 colon; 77% in the assay on SNB-75 CNS; 90.6% in the assay with SNB-19 CNS; 83.6% in the assay on U251 CNS; 81.1% in the assay with PC-3 prostate. The growth in the assay on SK-MEL-5 melanoma was 86.6%; in the assay with UACC-62 melanoma, 77.1%; in the assay on LOX IMVI melanoma, 93.7%; in the assay on SK-MEL-28 melanoma it was 88.3%; in the assay on EKVX NSCLC, 92.1%; in the assay on SN12C renal it was 72.3%. For the same molecule, the growth in the assay with UO-31 renal is 79%; with TK-10 renal, 72.8%; in the assay on ACHN renal it was 73.6%; in the assay with CAKI-1 renal it was 72.9%; in the assay on A498 renal it was 111%; with CCRF-CEM leukemia, 71.5%. Also, the growth with MOLT-4 leukemia is 89.4%.

`N#CCNC(=O)c1ccc(-c2ccnc(Nc3ccc(N4CCOCC4)cc3)n2)cc1`: the growth in the assay on HCT-15 colon was 20.7%; in the assay on HT29 colon, 24.2%; in the assay on SNB-75 CNS, -4.36% (active); with SNB-19 CNS, 50.8%; in the assay with U251 CNS, 19.3%; in the assay with PC-3 prostate, 30.8%. Besides, the growth was 25.1% in the assay with SK-MEL-5 melanoma; 34% in the assay on UACC-62 melanoma; 4.92% (active) with LOX IMVI melanoma; 36.7% in the assay on SK-MEL-28 melanoma; 43.9% in the assay on EKVX NSCLC; 31.5% in the assay on SN12C renal. The growth in the assay with UO-31 renal is -60.4% (active); in the assay on TK-10 renal, -8.51% (active); in the assay with ACHN renal it was 6.04% (active); in the assay on CAKI-1 renal it was -5.7% (active); in the assay with A498 renal, -31.8% (active); with CCRF-CEM leukemia it was 15.7%. In addition, the growth with MOLT-4 leukemia is 7.11% (active).

On to `COc1ccc2c(c1)cn1c3ccc(O)cc3nc(N)c21`, for which the growth in the assay with HCT-15 colon was 18.5%; with HT29 colon it was 21.2%; with SNB-75 CNS it was 15%; with SNB-19 CNS, 26.9%; with U251 CNS it was 23.7%; in the assay on PC-3 prostate it was 19.9%. The growth was 17.8% in the assay with SK-MEL-5 melanoma; 32.5% with UACC-62 melanoma; 24.2% in the assay with LOX IMVI melanoma; 42.6% in the assay with SK-MEL-28 melanoma; 41% in the assay with EKVX NSCLC; 34.6% in the assay with SN12C renal. In addition, the growth in the assay with UO-31 renal was 15.6%; in the assay on TK-10 renal it was 25.2%; in the assay with ACHN renal it was 27.4%; in the assay with CAKI-1 renal it was 26.9%; with A498 renal, 38.6%; in the assay on CCRF-CEM leukemia it was 23%. In the assay with MOLT-4 leukemia, the growth is 18.5%.

On to `Cn1cc(-c2ncnc3ccc(-c4cnc(Cl)c(NS(C)(=O)=O)c4)cc23)c2ccccc21`, for which the growth in the assay on HCT-15 colon was 13.2%; in the assay on HT29 colon, 11.7%; in the assay on SNB-75 CNS it was -14.9% (active); in the assay with SNB-19 CNS, 27.7%; with U251 CNS it was 24.4%; with PC-3 prostate, 20.1%. Besides, the growth in the assay with SK-MEL-5 melanoma is -14.6% (active); with UACC-62 melanoma, -18.8% (active); in the assay on LOX IMVI melanoma, 9.88% (active); with SK-MEL-28 melanoma it was 0.439% (active); with EKVX NSCLC, 11.7%; in the assay with SN12C renal it was 21.7%. For the same molecule, the growth in the assay on UO-31 renal was -5.34% (active); in the assay on TK-10 renal, -1.34% (active); in the assay on ACHN renal, 13.3%; with CAKI-1 renal it was 10.6%; with A498 renal, -42.7% (active); with CCRF-CEM leukemia it was 23.9%. The growth in the assay on MOLT-4 leukemia was 7.73% (active).

For the molecule `COc1cc2c(cc1O)c(=O)n(CCN(C)C)c1c3cc4c(cc3ncc21)OCO4`, the growth is 2.84% (active) with HCT-15 colon; 8.08% (active) in the assay with HT29 colon; -37.2% (active) in the assay with SNB-75 CNS; -0.441% (active) with SNB-19 CNS; -49% (active) with U251 CNS; -9.82% (active) in the assay with PC-3 prostate. The growth with SK-MEL-5 melanoma is -50.9% (active); with UACC-62 melanoma it was -54.2% (active); in the assay with LOX IMVI melanoma it was -56.3% (active); in the assay on SK-MEL-28 melanoma it was -7.55% (active); in the assay with EKVX NSCLC, 9.22% (active); with SN12C renal it was -5.86% (active). Moreover, the growth with UO-31 renal is -46.8% (active); with TK-10 renal it was -45.5% (active); with ACHN renal, -61.8% (active); in the assay with CAKI-1 renal it was -10.2% (active); with A498 renal it was -59.8% (active); in the assay on CCRF-CEM leukemia, -11.3% (active). For the same molecule, the growth in the assay with MOLT-4 leukemia was -15.9% (active).

For the molecule `CNC(=O)c1ccccc1Nc1nc(Nc2ccc3c(c2OC)CCC[C@H](N2CCN(CCO)CC2)C3)ncc1Cl`, the growth was 0.498% (active) with HCT-15 colon; -44.3% (active) in the assay on HT29 colon; -5.43% (active) with SNB-75 CNS; 18.8% in the assay on SNB-19 CNS; -19.4% (active) in the assay with U251 CNS; 22.9% with PC-3 prostate. Besides, the growth in the assay with SK-MEL-5 melanoma was -92.4% (active); with UACC-62 melanoma, -45% (active); in the assay with LOX IMVI melanoma, -89.6% (active); in the assay on SK-MEL-28 melanoma, -77.1% (active); in the assay on EKVX NSCLC, 11.8%; in the assay with SN12C renal, 7.63% (active). For the same molecule, the growth was 6.91% (active) in the assay on UO-31 renal; 26.2% with TK-10 renal; 5.75% (active) in the assay on ACHN renal; -26.6% (active) in the assay on CAKI-1 renal; -64.3% (active) in the assay on A498 renal; 7.29% (active) in the assay on CCRF-CEM leukemia. In addition, the growth in the assay on MOLT-4 leukemia is -23.5% (active).
